Values without a mark were called inactive. For some of these results: Entries with a potency or affinity are not part of this list. Activity calls are given as the source filed them. Unless noted, how the calls were made is not given here.
Columns and labels:
[1] = antimalarial activity against Dd2 strain (AID 2302;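 active means growth inhibition above 50% at the single 2 µM test dose, taken to imply half-maximal potency below 2 µM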;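 further: 0% = DMSO untreated growth and 100% = chloroquine plus artemisinin killed control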); settings: P. falciparum Dd2 in RBCs, LDH growth readout, 72 h; at 2 µM; hits give high values
[2] = HepG2 cytotoxicity, primary screen, cytotoxicity control for P. falciparum antimalarial project, cell-based, ATP luminescence (AID 2303;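 active means inhibition above 50%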;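 further: 0% = DMSO wells and 100% = digitonin-killed cells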); settings: HepG2 viability, 24-48 h, at 10 µM, hits give high values
[3] = target: L-lactate dehydrogenase (Plasmodium falciparum (isolate CDC / Honduras)) (UniProt Q27743); assay: PfLDH activity inhibition – cell lysate, 3D7 strain, counter-screen for P. falciparum growth inhibition project (AID 2304);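 further: 0% = vehicle and 100% = reference inhibitor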; settings: P. falciparum 3D7 crude extract, LDH APAD/NBT absorbance; at 2 µM; hits give high values
[4] = inhibition of 3D7 malaria parasite growth – strain 3D7 (AID 2306);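 further: 0% = DMSO wells and 100% = chloroquine plus artemisinin control wells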; settings: P. falciparum 3D7 erythrocytic growth, LDH absorbance, 72 h; at 2 µM; hits give high values
[5] = target: Calcium-dependent protein kinase 1 (Plasmodium falciparum (isolate 3D7)) (UniProt P62344); assay: PfCDPK1 kinase inhibitors, biochemical, TCAMS library (AID 1159585; cut-off not given, nearly all actives have IC50 up to about 0.98 µM;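 further: inhibitors leave more ATP so luminescence rises with inhibition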); settings: recombinant PfCDPK1, Kinase-Glo ATP depletion luminescence
[6] = target: Plasmodium falciparum protein kinase 6 (PK6, PF3D7_1337100) (UniProt Q8IDW1); assay: PfPK6 kinase inhibitors, biochemical, TCAMS library (AID 1159586); settings: recombinant PfPK6, Kinase-Glo ATP depletion luminescence
[7] = target: Protein kinase 7 (PK7), Plasmodium falciparum 3D7 (PF3D7_0213400) (UniProt Q7YTF7); assay: inhibition of Plasmodium PK7 catalytic activity – biochemical, TCAMS antimalarial set, Kinase-Glo luminescence (AID 1159587); settings: recombinant PfPK7, Kinase-Glo ATP depletion luminescence
[8] = target: Calcium-dependent protein kinase 4 (Plasmodium falciparum (isolate 3D7)) (UniProt Q8IBS5); assay: PfCDPK4 kinase inhibitors, biochemical, TCAMS library (AID 1159588; cut-off not given, nearly all actives have IC50 up to about 0.91 µM); settings: recombinant PfCDPK4, Kinase-Glo ATP depletion luminescence
Chain of Calcium-dependent protein kinase 4 (Plasmodium falciparum (isolate 3D7)) (Q8IBS5 whole entry, looked up): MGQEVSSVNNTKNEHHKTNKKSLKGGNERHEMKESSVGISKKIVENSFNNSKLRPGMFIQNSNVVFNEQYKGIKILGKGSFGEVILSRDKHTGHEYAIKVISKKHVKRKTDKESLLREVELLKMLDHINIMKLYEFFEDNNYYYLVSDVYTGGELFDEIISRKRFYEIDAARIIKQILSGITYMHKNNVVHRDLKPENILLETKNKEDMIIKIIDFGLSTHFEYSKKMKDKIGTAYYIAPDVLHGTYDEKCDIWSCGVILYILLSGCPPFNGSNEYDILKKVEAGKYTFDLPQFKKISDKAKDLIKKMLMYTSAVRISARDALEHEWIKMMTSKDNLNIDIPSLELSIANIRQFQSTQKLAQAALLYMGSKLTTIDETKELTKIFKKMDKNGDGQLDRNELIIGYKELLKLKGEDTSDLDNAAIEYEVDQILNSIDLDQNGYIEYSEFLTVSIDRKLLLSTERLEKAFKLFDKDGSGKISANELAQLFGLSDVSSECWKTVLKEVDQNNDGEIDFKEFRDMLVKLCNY

Chain of Calcium-dependent protein kinase 1 (Plasmodium falciparum (isolate 3D7)) (P62344 whole entry, looked up): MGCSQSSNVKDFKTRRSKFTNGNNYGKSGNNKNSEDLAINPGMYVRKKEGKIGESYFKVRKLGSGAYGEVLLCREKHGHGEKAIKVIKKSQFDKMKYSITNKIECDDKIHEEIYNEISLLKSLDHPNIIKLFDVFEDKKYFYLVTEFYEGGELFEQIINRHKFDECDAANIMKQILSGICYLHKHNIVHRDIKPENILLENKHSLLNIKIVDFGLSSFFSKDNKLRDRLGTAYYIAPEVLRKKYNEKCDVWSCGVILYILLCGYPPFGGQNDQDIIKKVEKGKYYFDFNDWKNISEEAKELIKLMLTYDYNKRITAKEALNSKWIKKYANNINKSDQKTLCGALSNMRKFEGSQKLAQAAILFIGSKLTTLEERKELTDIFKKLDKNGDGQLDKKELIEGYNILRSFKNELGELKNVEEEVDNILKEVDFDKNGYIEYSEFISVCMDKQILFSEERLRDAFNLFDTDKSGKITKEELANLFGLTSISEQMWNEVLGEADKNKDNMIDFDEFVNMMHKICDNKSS
Chain of Plasmodium falciparum protein kinase 6 (PK6, PF3D7_1337100) (Q8IDW1 1-305): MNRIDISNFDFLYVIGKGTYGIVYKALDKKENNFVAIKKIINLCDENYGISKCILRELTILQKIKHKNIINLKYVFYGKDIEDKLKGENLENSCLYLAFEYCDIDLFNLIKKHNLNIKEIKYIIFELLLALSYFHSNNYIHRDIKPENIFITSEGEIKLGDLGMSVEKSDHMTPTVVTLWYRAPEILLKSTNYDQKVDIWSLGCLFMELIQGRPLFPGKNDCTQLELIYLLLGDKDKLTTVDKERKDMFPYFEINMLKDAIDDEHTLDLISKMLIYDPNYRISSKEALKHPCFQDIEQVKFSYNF
Chain of L-lactate dehydrogenase (Plasmodium falciparum (isolate CDC / Honduras)) (Q27743 whole entry, looked up): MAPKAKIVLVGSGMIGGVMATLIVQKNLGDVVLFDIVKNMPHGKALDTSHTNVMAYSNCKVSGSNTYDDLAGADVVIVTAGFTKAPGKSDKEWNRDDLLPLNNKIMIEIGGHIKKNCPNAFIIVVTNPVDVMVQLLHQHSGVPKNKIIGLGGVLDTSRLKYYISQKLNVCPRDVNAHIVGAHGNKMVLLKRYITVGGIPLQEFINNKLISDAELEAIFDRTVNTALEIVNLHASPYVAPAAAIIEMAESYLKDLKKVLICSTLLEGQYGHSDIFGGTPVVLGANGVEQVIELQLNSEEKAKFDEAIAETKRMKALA
Chain of Protein kinase 7 (PK7), Plasmodium falciparum 3D7 (PF3D7_0213400) (Q7YTF7 1-343): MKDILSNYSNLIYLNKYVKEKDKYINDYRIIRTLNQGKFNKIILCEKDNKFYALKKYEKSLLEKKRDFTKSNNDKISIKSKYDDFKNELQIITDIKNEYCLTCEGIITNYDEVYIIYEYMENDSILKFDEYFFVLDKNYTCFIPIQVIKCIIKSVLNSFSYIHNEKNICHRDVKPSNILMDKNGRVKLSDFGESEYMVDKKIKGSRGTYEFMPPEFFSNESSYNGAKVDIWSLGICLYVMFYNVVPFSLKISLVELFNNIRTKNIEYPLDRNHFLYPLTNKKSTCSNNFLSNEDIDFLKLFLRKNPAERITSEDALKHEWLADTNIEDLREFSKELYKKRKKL

Structure (SMILES)	growth inhibition [1]	inhibition [2]	inhibition [3]	growth inhibition [4]	outcome [5]	outcome [6]	outcome [7]	outcome [8]
CCOc1cc(C)ccc1C1CCN(CCCCNC(=O)c2nc(-c3ccc(C(F)(F)F)cc3)[nH]c2C)CC1	98% (active)	30%	-5%	100% (active)	inactive	inactive	inactive	inactive
COc1ccc2nccc([C@@H](O)CN3CCC(NCc4cnc5c(c4)NC(=O)CS5)CC3)c2c1	29%	-15%	0%	87% (active)	inactive	inactive	inactive	inactive
CCCCCOc1c(CCC)cc(Cc2cnc(N)nc2N)cc1CCC	-3%	58% (active)	-2%	94% (active)	inactive	inactive	inactive	inactive
N#Cc1cccc(NC(=O)Nc2ccc3c(c2)CN(Cc2c[nH]c4ncccc24)C3)c1	12%	0%	5%	99% (active)	inactive	inactive	inactive	inactive
CCCCCCCCOc1ccc(N2C(N)=NC(N)=NC2(C)C)cc1	-6%	31%	-4%	100% (active)	inactive	inactive	inactive	inactive
CCCC(=O)Nc1ccc(OCCCCN(Cc2ccccc2C(F)(F)F)c2ccc(C(F)(F)F)c(C#N)c2)cc1	94% (active)	6%	0%	94% (active)	inactive	inactive	inactive	inactive
CCOc1ccc2ccccc2c1C(=O)Nc1cc(C)nn1-c1nc(C)cc(=O)[nH]1	86% (active)	28%	-1%	93% (active)	inactive	inactive	inactive	inactive
CC(C)(C)OC(=O)NCc1ccc(Nc2nnc(-c3cccc(C(=O)NCc4cc(C(F)(F)F)cc(C(F)(F)F)c4)c3)o2)cc1	13%	4%	0%	90% (active)	inactive	inactive	inactive	inactive
CC1CCCC(Nc2noc(-c3sccc3Br)n2)C1 (stereo not given)	99% (active)	7%	0%	102% (active)	inactive	inactive	inactive	inactive
O=C(Nc1cccc(-c2csc(-c3ccccc3)n2)c1)c1cccs1	71% (active)	0%	2%	89% (active)	inactive	inactive	inactive	inactive
c1cc(COc2ccc(C3=NCCN3)cc2)nc(COc2ccc(C3=NCCN3)cc2)c1	98% (active)	8%	-2%	100% (active)	inactive	inactive	inactive	inactive
CN(C)Cc1ccc(-c2cc3c(Nc4ccc(OCc5cccc(F)c5)c(Cl)c4)ncnc3s2)[nH]1	84% (active)	8%	-1%	100% (active)	inactive	inactive	inactive	inactive
CCNc1cc(C(=O)N[C@@H](Cc2ccccc2)[C@H](O)CNC(C)CCCC(C)C)cc(N2CCCS2(=O)=O)c1 (stereo not given in full)	98% (active)	2%	5%	99% (active)	inactive	inactive	inactive	inactive
Oc1ccc2[nH]c(-c3cccc(F)c3)nc2c1CN1CCC(N2CCCC2)CC1	54% (active)	0%	-6%	100% (active)	inactive	inactive	inactive	inactive
CC(CN(C)C)C(=O)Nc1ccc(-c2ccc(-c3nc4ccccc4[nH]3)cc2)cc1 (stereo not given)	83% (active)	2%	-3%	99% (active)	inactive	inactive	inactive	inactive
COc1ccc(-c2nc(NC(=O)Cc3ccc4c(c3)OCCO4)sc2C)cc1	99% (active)	0%	2%	100% (active)	inactive	inactive	inactive	inactive
COc1ccc(CNC2CCN(C)CC2)cc1-c1ccc(S(=O)(=O)NCCN2CCCC2)s1	1%	2%	-2%	90% (active)	inactive	inactive	inactive	inactive
COC(=O)CNC(c1ccccc1)c1cc(Br)ccc1NC(=O)c1ccccc1Br (stereo not given)	77% (active)	10%	-1%	99% (active)	inactive	inactive	inactive	inactive
COc1cccc(C=CC(=O)N(CCN)Cc2ccccc2)c1	-4%	-14%	-3%	99% (active)	inactive	inactive	inactive	inactive
Cc1ccc2nc(C)cc(NN=Cc3cccc([N+](=O)[O-])c3)c2c1	99% (active)	0%	1%	102% (active)	inactive	inactive	inactive	inactive

— PubChem BioAssay
